From PubChem
MITF primary: MITF inhibitors, primary screen, biochemical, AlphaScreen, human. AlphaScreen MITF homodimerization, bead proximity signal. AID 1259374, 2018. Microphthalmia-associated transcription factor (Homo sapiens), O75030. 0.91% of 650,000 active. inhibition, % at 2.6 µM; in the data active = inhibition above about 50%
FBW7 activator: FBW7 E3 ligase activators, primary screen, biochemical, AlphaScreen, human | AlphaScreen FBW7–phospho-cyclin E peptide binding, activator screen | normalized activity (activation), % at 26.1 µM | 0.13% of 650,000 active; in the data active = normalized activity above about 1.9%;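 also: purified mutant Fbw7 with reduced substrate affinity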
GPR151 ag: activators of human GPR151, primary screen, cell-based, PathHunter beta-arrestin, luminescence | G-protein coupled receptor 151 (Homo sapiens), Q8TDV0 | PathHunter beta-arrestin GPR151 cells | activation, % at 11.2 µM | 1% of 650,000 active | AID 1508602, 2020; in the data active = activation above about 4.9%
TEAD-YAP block: TEAD-YAP interaction inhibition, primary screen, TEAD-YAP interaction inhibitor project, luminescence, HEK-TIYL cells. AID 1259422, 2018. 1.4% of 640,000 active. inhibition, % at 9.12 µM. TEAD-Gal4/YAP UAS-luciferase luminescence; in the data active = inhibition above about 32%
Numbers stand for hits; n = inactive; x = no result given; ! = not active in a repeat. In the library only some 3.5% were active in any assay of this set; here they are far more common.

SMILES	MITF primary	FBW7 activator	GPR151 ag	TEAD-YAP block
CCOC(=O)c1nc2ccccc2c(=O)n1-c1ccc(F)cc1Cl	n	n	n	n
Cc1cccc(N2CCN(C(=O)CCc3nc(C4=CCN(C)CC4)no3)CC2C)c1 (stereo not drawn)	n	4.1	n	n
C[C@H]1CCC/C=C/C2C[C@H](O)C[C@H]2[C@H](O)/C=C/C(=O)O1 (stereo partly drawn)	n	2.1	n	x
Cc1ccc(N2C(=O)NC(=O)/C(=C/c3ccc([N+](=O)[O-])o3)C2=O)cc1	69.5	n	n	n
CCn1nc(-c2ccc([N+](=O)[O-])cc2)nc2c(=O)n(C)c(=O)nc1-2	n	n	n	69.8
CN1CCN(C(=O)Cc2ccc(NC3=NC4CS(=O)(=O)CC4S3)cc2)CC1 (stereo not drawn)	n	2.6	n	n
Fc1cccc(CN2CCN(c3ccc(Cl)cc3)CC2)c1	n	n	n	n
O=[N+]([O-])c1ccc([As](=O)(O)O)cc1	n	n	n	n
CCOc1ccc(N2C(=O)/C(=C/c3ccc(C)o3)C(=O)NC2=S)cc1	n	n	n	n
O=c1oc2ccccc2c(O)c1C(c1ccc(-c2ccc([N+](=O)[O-])cc2)o1)c1c(O)c2ccccc2oc1=O	n	n	n	n
COc1ccc(OC)c(N2C(=O)/C(=C\c3ccco3)C(=O)NC2=S)c1	79.1	n	n	n
COc1ccc2ccc(OC)c(C=C3C(=O)N(C)C(=S)N(C)C3=O)c2c1	n	n	n	n
c1ccc2cc(-c3ccc4c(c3)COC3(CCNCC3)O4)ccc2c1	n	n	n	84.3
COc1ccc(C2(CN)CCCC2)cc1	n	n	n	n
CCOC(=O)C1C2NC(=S)N(c3ccc(Cl)cc3)C1(C)Oc1ccc(OC)cc12 (stereo not drawn)	n	n	n	50.5
COC1=CC23CCCN2CCc2cc4c(cc2C3C1O)OCO4 (stereo not drawn)	n	n	n	n
COc1ccc(CN2CCN(CCO)CC2)c(OC)c1	n	n	n	n
N#CC(C#N)=C(N)/C(C#N)=C/c1c[nH]c2ccccc12	n	n	n	n
O=C1NC(=O)C(=Cc2ccc(OCc3cccc(C(=O)O)c3)cc2)C(=O)N1	n	n	n	71.2
CN1C(=O)N(C)C2(O)c3ccccc3/C(=N\N=C(N)N)C12O (stereo not drawn)	n	n	n	n
CC(C)[C@]12O[C@H]1[C@@H]1O[C@]13[C@]1(O[C@H]1C[C@H]1C4=C(CC[C@@]13C)C(=O)OC4)[C@@H]2O	n	n	n	90.5
COc1ccc(CCNC(=O)CN2CC=C(c3ccc(C)o3)CC2)cc1OC	n	n	n	n
COC(=O)C[C@@](O)(CCC(C)(C)O)C(=O)O[C@@H]1C(OC)=C[C@]23CCCN2CCc2cc4c(cc2[C@@H]13)OCO4	n	n	n	101.3
CC(=O)c1ccc(NC(=O)c2cn(CCC#N)nc2-c2ccc(C)c(C)c2)cc1	n	n	n	n
Cn1ncnc2c(=O)n(C)c(=O)nc1-2	n	n	n	98.9
SMILES	MITF primary	FBW7 activator	GPR151 ag	TEAD-YAP block
O=C(COc1ccccc1Cl)N1CCN(Cc2ccccc2)CC1	n	n	n	n
COc1cc(C)c(/C=C/[N+](=O)[O-])cc1C(C)C	n	n	n	36.6
CCOc1ccc(CN(CCc2ccc3c(c2)OCO3)Cc2ccccc2)cc1	n	n	n	n
Cc1ccc(C=C2C(=O)NC(=S)NC2=O)o1	66.5	n	n	n
COc1ccc(CC2C(=O)N(C)C(=O)N(C)C2=O)cc1	n	n	n	n
COc1ccc(CN2CCN(Cc3cccc(C)c3)CC2)cc1	n	n	n	n
O=c1c(O)c(-c2ccc(O)c(O)c2)oc2c(O)c(O)cc(O)c12	57.2	n	n	n
CC(Cc1ccccc1)[n+]1cc(/N=C(\[O-])Nc2ccc(Br)cc2)on1 (stereo not drawn)	n	n	n	n
CN1/C(=C/C=C/c2oc3ccccc3[n+]2C)Oc2ccccc21 (tested in a mixture with another compound)	n	n	n	79.4
CCCCn1c(C)c(C(=O)OCC)c2cc(OC(=O)C(C)(C)C)c3ccccc3c21	n	n	n	n
N#CC(C#N)=Cc1ccc(O)c(O)c1	74.1!	n	n	n
COc1ccccc1CN1CCN(Cc2ccccc2F)CC1	n	n	n	n
C[C@H]1CCC/C=C/[C@@H]2C[C@H](O)C[C@H]2[C@H](O)/C=C/C(=O)O1	n	n	n	68.5
N/C(=N\[N+](=O)[O-])N/N=C/c1ccc(O)c(O)c1	87.1	n	n	n
Cc1cccc(CN2CCN(C(=O)COc3ccc(Br)cc3)CC2)c1	n	n	n	n
Cc1cncc2cccc(N3CCNCC3)c12	n	n	n	37.6
